# Inconclusive results are not listed. Values without a mark were called inactive. Calls follow the shape of the dose curve; as a rule, active = well fitted inhibition curve with a large enough effect; inconclusive = small, poorly fitted or top-dose-only effect; inactive = flat fitted curve, though single readings scatter.
# Biological target: Polyunsaturated fatty acid lipoxygenase ALOX12 (Homo sapiens) (UniProt P18054)
# Assay: Confirmation qHTS Assay for Inhibitors of 12-hLO (12-human lipoxygenase)
# Conditions: purified 12-hLO, xylenol orange absorbance; active compounds read low
# From the text: Assay Provider: Holman, T.R., University of California, Santa Cruz Screening Center PI: Austin, Christopher P. Screening Center: NIH Chemical Genomics Center Human lipoxygenase 12hLO is a member of the closely related lipoxygenase family of enzymes which catalyze the site-specific oxidation of arachidonic acid to various hormone precursor molecules and as such is a candidate for drug development in a variety of disease areas, such as cancer and inflammation. Inhibition of 12hLO activity was screened by utilizing arachidonic acid as a substrate. The extent of hydroperoxide product formation was measured by a secondary chromogenic reaction in which xylenol orange (XO, Sigma-Aldrich, cat. number 39,818-7) reacts with the ferric ions produced from the reaction between the hydroperoxide and ferrous ions. The Fe(III)-XO complex is characterized with red-shifted absorbance at 560 nm. A purified preparation of human 12hLO was supplied by Professor Ted Holman, University of California, Santa Cruz. This assay includes some confirmation and follow-up compounds for related primary screening assay AID 1452.
# Assay Protocol: Buffer: 25 mM Hepes pH 7.0, 0.01% Triton X-100. […] The absorbance at 405 and 573 nm were measured using ViewLux (Perkin-Elmer) High-throughput CCD imager and absorbance protocol settings. The 573-to-405 absorbance ratio was used to compute reaction progress.
# Polyunsaturated fatty acid lipoxygenase ALOX12 (Homo sapiens), sequence (P18054 whole entry, looked up): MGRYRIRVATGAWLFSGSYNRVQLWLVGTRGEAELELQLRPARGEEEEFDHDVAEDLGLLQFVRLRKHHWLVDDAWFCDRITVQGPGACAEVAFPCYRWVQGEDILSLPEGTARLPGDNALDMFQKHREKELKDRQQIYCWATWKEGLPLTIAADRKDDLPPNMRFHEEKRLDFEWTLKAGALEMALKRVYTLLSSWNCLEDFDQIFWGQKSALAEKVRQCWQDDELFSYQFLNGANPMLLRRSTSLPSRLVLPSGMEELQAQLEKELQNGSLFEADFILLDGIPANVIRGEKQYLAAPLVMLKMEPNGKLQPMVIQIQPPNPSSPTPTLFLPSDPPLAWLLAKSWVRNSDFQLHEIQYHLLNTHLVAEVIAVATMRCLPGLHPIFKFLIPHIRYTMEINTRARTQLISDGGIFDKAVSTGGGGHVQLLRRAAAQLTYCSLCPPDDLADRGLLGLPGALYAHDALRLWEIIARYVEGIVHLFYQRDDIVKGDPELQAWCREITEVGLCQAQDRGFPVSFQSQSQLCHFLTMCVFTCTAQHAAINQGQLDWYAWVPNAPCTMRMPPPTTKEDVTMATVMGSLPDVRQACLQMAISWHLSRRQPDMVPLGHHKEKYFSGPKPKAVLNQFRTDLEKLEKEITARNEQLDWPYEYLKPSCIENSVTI
structure (smiles),measurement,value
CCC(C)C(=O)c1c(O)c(C)c2oc3c(C)c(O)c(C(=O)C(C)CC)c(O)c3c2c1O (stereo unspecified),"activity change, negative = inhibition",-25.9%

# Source: PubChem BioAssay AID2162 (National Center for Advancing Translational Sciences (NCATS), 2009)
